Results: PubChem BioAssay (NCI)
Compounds without any hit were thinned out: in the full panel of roughly 83,000, 20% have a hit.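 Compound tested at a single concentration for 48 hours in 96-well plates; a percent growth value below 10 was scored as active.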 Active and inactive are the calls of the source.

Key:
Test in all cases: NCI-60 one-dose screen, 48 h (100 = growth as untreated, 0 = no growth, -100 = all killed)
Conditions in all cases: 10 µM unless noted
[1] = test system: HCT-15 colon
[2] = test system: HT29 colon
[3] = test system: SNB-75 CNS
[4] = test system: SNB-19 CNS
[5] = test system: U251 CNS
[6] = test system: PC-3 prostate
[7] = test system: SK-MEL-5 melanoma
[8] = test system: UACC-62 melanoma
[9] = test system: LOX IMVI melanoma
[10] = test system: SK-MEL-28 melanoma

Measured: growth

CCCCNC(=O)Oc1ccc(/C(=C(/C)Cc2ccc(OC)cc2)c2ccc(OCCN3CCCCCC3)cc2)cc1
active: [2] 3.69%
inactive: [1] 27.8% | [3] 79.2% | [4] 85.8% | [5] 62.5% | [6] 65.5% | [7] 82.7% | [8] 79.1% | [9] 14% | [10] 95%

CC(C)CCN(CCC(C)C)CC(O)c1cc2c(c3ccccc13)CCCC2 (stereo not given)
inactive: [1] 59.4% | [2] 32.2% | [3] 91.6% | [4] 97.8% | [5] 72.9% | [6] 66.4% | [7] 72.7% | [8] 49.8% | [9] 51.9% | [10] 94.7%

Cc1ccc(/C=C/C(=O)Nc2ncc(Cc3ccc(F)cc3)s2)o1
inactive: [1] 22% | [2] 21.6% | [3] 52.1% | [4] 68.7% | [5] 47.5% | [6] 38.4% | [7] 45.3% | [8] 31.5% | [9] 40.6% | [10] 59.7%

CC1(C)CC2=C3C=C[C@@H]4[C@@]5(C)CCC(=O)C(C)(C)[C@@H]5CC[C@@]4(C)[C@]3(C)CC[C@@]2(C(=O)O)C[C@H]1O
inactive: [2] 14% | [3] 19.2% | [4] 32.1% | [5] 22.6% | [6] 40.4% | [7] 14% | [8] 20.6% | [10] 25%
active: [1] 6.74% | [9] 7.33%

CCOC(=O)c1c(C)nc2c(c1N)CC(=O)N2Cc1ccc(OC)cc1
active: [3] -5.39% | [4] 4.6% | [5] 4.05%
inactive: [1] 55.6% | [2] 38.4% | [6] 43% | [7] 53.7% | [8] 25.7% | [9] 75.9% | [10] 55%

Clc1ccccc1-c1cnn2cc(-c3ccccc3)cnc12
inactive: [1] 70.1% | [2] 73.4% | [3] 74.2% | [4] 71% | [5] 82.9% | [6] 86.4% | [7] 93.2% | [8] 65.9% | [9] 94.6% | [10] 88.3%

O=C(NC(Cc1nnc2n(Cc3ccccc3)c(=O)c3c4c(sc3n12)CCCC4)c1ccccc1)c1ccccc1 (stereo not given)
inactive: [1] 138% | [2] 106% | [3] 81.3% | [4] 99.1% | [5] 111% | [6] 96.7% | [7] 96.1% | [8] 85.9% | [9] 109% | [10] 110%

CNC(=O)c1ccccc1Nc1nc(Nc2cc(OC)c(OC)c(OC)c2)ncc1Br
active: [1] 3.34% | [2] -0.259% | [3] -55% | [4] 6.35% | [5] -9.93% | [7] -22.3% | [8] -69.6% | [9] -60.3% | [10] -13.6%
inactive: [6] 61.4%

Cc1nnc(-c2ccc3c(c2)nc(/C=C/c2ccccc2)n3C2CCCCC2)o1
inactive: [1] 49.4% | [2] 37.3% | [3] 103% | [4] 102% | [5] 79.8% | [6] 63.5% | [7] 70.8% | [8] 61.8% | [9] 44.3% | [10] 72.4%

CN(C)c1ccc(-c2nc(-c3ccccc3)c(-c3ccccc3)[nH]2)cc1
inactive: [1] 77.5% | [2] 58.9% | [3] 106% | [4] 106% | [5] 103% | [6] 76.9% | [7] 100% | [8] 97.7% | [9] 88.7% | [10] 103%

O=C1C(Nc2ccccn2)=C(I)C(=O)c2ncccc21
active: [1] -60% | [2] -14.5% | [3] -94.3% | [4] 0% | [5] -82.4% | [6] 6.61% | [7] -98.9% | [8] -68% | [9] -72.7% | [10] -36.7%

O=C(CSc1nc(-c2ccccc2)cc(=O)[nH]1)Nc1nc(-c2ccccc2)cs1
inactive: [1] 89.7% | [2] 99.1% | [3] 85.9% | [4] 105% | [5] 99.9% | [6] 78.8% | [7] 85.7% | [8] 69.1% | [9] 96.6% | [10] 111%

COc1ccc(/C=C2\COc3ccc(O)cc3C2=O)cc1
inactive: [1] 77.5% | [2] 80.1% | [3] 96.8% | [4] 96.7% | [5] 85.5% | [6] 95.2% | [7] 99.3% | [8] 85.7% | [9] 74.3% | [10] 102%
